For assay [1], the target named is Glucocorticoid receptor (Homo sapiens) (UniProt P04150). Nature of the assay: GR-EFC Redistribution (AID 451; calls by dose curve; also: potency is read from the fitted curve at half-maximal effect). The following applies: CHO-K1 GR-EFC translocation, beta-gal luminescence, 2 h. In a few lines:
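CHO-K1 cells stably expressing nuclear-localized β-gal enzyme acceptor and GR fused C-terminally to the enzyme donor fragment; ligand-driven nuclear translocation restores β-gal by complementation. Compounds titrated up to 46 uM final, 2 h at 37 °C; luminescence read.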

For assay [2], the target named is Mitogen-activated protein kinase 10 (Mus musculus) (UniProt Q61831). Nature of the assay: JNK3 AlphaScreen Assay (AID 530; active = well fitted curve in either direction with a large enough effect, not every such curve was filed as active;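 also: kinase came from lysate of stimulated human HepG2 cells; % is scaled to controls: 0 for no effect and ±100 for the full control effect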). The following applies: JNK3 lysate, c-Jun phosphorylation; series mostly up to 25.6 µM. The gist of the method: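 Biotinylated GST-cJun(1-79) served as substrate for JNK3 in HepG2 lysates stimulated with IL-1beta and TNF-alpha. ATP was 10 uM final, pH 7.6. Ser73 phosphorylation was quantified by AlphaScreen (680 nm excitation).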

The target of assay [3] is 3',5'-cyclic-AMP phosphodiesterase 4B (Homo sapiens) (UniProt Q07343). Nature of the assay: qHTS Assay for Inhibitors of PDE-IV (AID 607; active = well fitted activation curve with a large enough effect in the main read-out, with a control signal flat, not every such curve was filed as active; also: % of control where 0% means no effect). The following applies: HEK293 ACTOne CNG channel cells, membrane potential fluorescence; series mostly up to 22.9 µM. The gist of the method:
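HEK293 ACTOne cells with CNG channel (1000/well), endogenous PDE4; membrane potential dye, compounds up to 22.9 uM final. Fluorescence Ex 535/Em 590; RO 20-1724 (100 uM final) as reference.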

A short description of assay [4]: qHTS Assay for Lipid Storage Modulators (AID 1519; calls by dose curve; as to activity change, negative = inhibition: % is scaled to controls: 0 for no effect and ±100 for the full control effect). Conditions: Drosophila S3 cells, BODIPY lipid droplet/cell ratio, laser cytometry, cells loaded with oleic acid. In a few lines: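 Cells seeded at 5,000 per well were treated with compounds over a concentration series and loaded with oleic acid (400 uM, as added). Lipid droplet fluorescence (488 nm excitation, 500-530 nm channel) was read by laser-scanning cytometry and normalized to 20 uM Triacsin C.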

The target in assay [5] is Ubiquitin carboxyl-terminal hydrolase 1 (Homo sapiens) (UniProt O94782). Nature of the assay: Inhibitors of USP1/UAF1: Pilot qHTS (AID 504865).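 Also: rhodamine fluorescence freed from ubiquitin-rhodamine substrate followed over time; top concentration of the series differs between compounds; % is scaled to controls: 0 for no effect and ±100 for the full control effect; nearly all actives have a fitted effect of over 35% in size.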 The following applies: purified USP1/UAF1, Ub-rhodamine cleavage fluorescence; series mostly up to 114 µM. The gist of the method:
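USP1/UAF1 complex at 1 nM preincubated 15 min at room temperature with compound, then Ub-Rho substrate added at 150 nM final. Fluorescence (480/540 nm) read kinetically in 50 mM HEPES pH 7.8, 0.5 mM EDTA, 1 mM TCEP, 0.1 mg/ml BSA, 0.01% Tween-20.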

The target of assay [6] is ATP-dependent 6-phosphofructokinase (Trypanosoma brucei brucei) (UniProt O15648). Nature of the assay: qHTS Assay to Find Inhibitors of T. brucei phosphofructokinase: hit validation (AID 492961).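 Also: luminescence reports ADP formed as PFK phosphorylates fructose-6-phosphate with ATP; % is scaled to controls: 0 for no effect and ±100 for the full control effect.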 Conditions: T. brucei PFK, ADP-Glo luminescence; series mostly up to 24.3 µM. In a few lines:
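Reaction: 0.1 M triethanolamine pH 8.0, 5 mM MgCl2, F6P 0.5 mM, ATP 0.1 mM, PFK 1.25 nM, 45 min RT. Read-out: ADP-Glo luminescence. Analysis: concentration-response fits, classed by r2 and efficacy.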
For orientation: Quantitative high-throughput screening tests each substance at several concentrations.

Assay [7] addresses Luciferin 4-monooxygenase (Photinus pyralis) (UniProt P08659). Nature of the assay: Biochemical firefly luciferase enzyme assay for NPC (AID 624030).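 Also: purified P. pyralis luciferase at 10 nM with luciferin and ATP substrate; 0% = DMSO and -100% = full luciferase inhibition by PTC124 control; nearly all actives have a fitted effect of over 70% in size.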 Conditions: purified P. pyralis luciferase, luminescence, 5 min; series mostly up to 24.9 µM. In a few lines:
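Counter-screen for direct inhibition of the luciferase enzyme by approved-drug library compounds, run at 10 nM enzyme in 50 mM Tris acetate (final). Luminescence was read within 5 min of enzyme-buffer addition and normalized to PTC124 versus DMSO (0%).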

Assay [8] is described as follows: qHTS profiling for inhibitors of Plasmodium falciparum proliferation (AID 504749). Also: nearly all actives have a fitted effect of over 60% in size. Also: potency is read from the fitted curve at half-maximal effect.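 As to activity, negative = inhibition: 0% = DMSO vehicle and full inhibition = artemisinin control.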 The following applies: P. falciparum in erythrocytes, SYBR Green DNA, 72 h. In a few lines: (§1)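 Fluorescence of SYBR Green-bound parasite DNA, read at 485/535 nm, served as the growth measure. Infected erythrocytes were cultured with compound 72 h; artemisinin (0.29 uM) and DMSO wells defined the normalization range.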

The test system of another assay is AS120. The assay is described as above. The following applies: P. falciparum in erythrocytes, SYBR Green DNA, 72 h; series mostly up to 12.8 µM. In a few lines:
as §1

In a further assay the test system is C2A. Described as above. Conditions: P. falciparum in erythrocytes, SYBR Green DNA, 72 h; series mostly up to 12.8 µM. In a few lines:
as §1

For another assay, the system named is CP191. The description is as above. Conditions: P. falciparum in erythrocytes, SYBR Green DNA, 72 h; series mostly up to 12.8 µM. The gist of the method:
as §1

A further assay deals with CP217. The description is as above. Conditions: P. falciparum in erythrocytes, SYBR Green DNA, 72 h; series mostly up to 12.8 µM. The gist of the method:
as §1

The test system of a further assay is CP305. The description is as above. Conditions: P. falciparum in erythrocytes, SYBR Green DNA, 72 h; series mostly up to 12.8 µM. The gist of the method:
as §1

Another assay relates to CP329. Described as above. The following applies: P. falciparum in erythrocytes, SYBR Green DNA, 72 h; series mostly up to 12.8 µM. The gist of the method: as §1
For the next assay, the system named is ECU. The description is as above. The following applies: P. falciparum in erythrocytes, SYBR Green DNA, 72 h; series mostly up to 12.8 µM. In a few lines: as §1
A further assay concerns FAB9. The assay is described as above. The following applies: P. falciparum in erythrocytes, SYBR Green DNA, 72 h; series mostly up to 12.8 µM. In a few lines:
as §1

The next assay relates to N140. Described as above. Conditions: P. falciparum in erythrocytes, SYBR Green DNA, 72 h; series mostly up to 12.8 µM. The gist of the method: as §1
The subject of a further assay is PC15. Described as above. Conditions: P. falciparum in erythrocytes, SYBR Green DNA, 72 h; series mostly up to 12.8 µM. In a few lines:
as §1

For a further assay, the system named is PC49. The description is as above. The following applies: P. falciparum in erythrocytes, SYBR Green DNA, 72 h; series mostly up to 12.8 µM. The gist of the method:
as §1

The subject of a further assay is TAB165. The description is as above. Conditions: P. falciparum in erythrocytes, SYBR Green DNA, 72 h; series mostly up to 12.8 µM. The gist of the method:
as §1

Where [9] appears, read: measured here: cell count channel max response.
Where [10] appears, read: measured here: lipid channel max response.
Where [11] appears, read: at 12.8 µM (top of the series), parasite line A.
[12] abbreviates: at 12.8 µM (top of the series), parasite line B.

Results filed as inconclusive are left out. The source made the active and inactive calls. Unless noted, calls follow the shape of the dose curve; as a rule, active = well fitted curve in the direction sought with a large enough effect; inconclusive = small, poorly fitted or top-dose-only effect, or another doubt; inactive = no such curve, though single readings can be large; an effect the other way counts as inactive or inconclusive.

Luciferin 4-monooxygenase (Photinus pyralis), sequence (P08659 whole entry, looked up): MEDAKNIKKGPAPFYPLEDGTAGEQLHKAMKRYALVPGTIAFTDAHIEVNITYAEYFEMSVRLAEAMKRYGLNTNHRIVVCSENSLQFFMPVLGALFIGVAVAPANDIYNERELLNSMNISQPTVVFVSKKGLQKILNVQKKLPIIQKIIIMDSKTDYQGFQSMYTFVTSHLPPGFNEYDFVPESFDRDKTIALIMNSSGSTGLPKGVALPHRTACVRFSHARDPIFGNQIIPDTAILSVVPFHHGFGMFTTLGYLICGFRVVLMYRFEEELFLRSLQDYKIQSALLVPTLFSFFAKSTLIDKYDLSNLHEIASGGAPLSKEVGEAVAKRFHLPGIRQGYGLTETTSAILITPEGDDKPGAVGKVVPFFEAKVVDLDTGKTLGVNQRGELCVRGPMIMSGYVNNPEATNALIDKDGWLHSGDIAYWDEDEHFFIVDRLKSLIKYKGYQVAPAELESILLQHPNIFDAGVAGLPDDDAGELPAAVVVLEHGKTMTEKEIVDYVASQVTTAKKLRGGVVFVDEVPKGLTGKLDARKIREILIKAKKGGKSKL
3',5'-cyclic-AMP phosphodiesterase 4B (Homo sapiens), sequence (Q07343 whole entry, looked up): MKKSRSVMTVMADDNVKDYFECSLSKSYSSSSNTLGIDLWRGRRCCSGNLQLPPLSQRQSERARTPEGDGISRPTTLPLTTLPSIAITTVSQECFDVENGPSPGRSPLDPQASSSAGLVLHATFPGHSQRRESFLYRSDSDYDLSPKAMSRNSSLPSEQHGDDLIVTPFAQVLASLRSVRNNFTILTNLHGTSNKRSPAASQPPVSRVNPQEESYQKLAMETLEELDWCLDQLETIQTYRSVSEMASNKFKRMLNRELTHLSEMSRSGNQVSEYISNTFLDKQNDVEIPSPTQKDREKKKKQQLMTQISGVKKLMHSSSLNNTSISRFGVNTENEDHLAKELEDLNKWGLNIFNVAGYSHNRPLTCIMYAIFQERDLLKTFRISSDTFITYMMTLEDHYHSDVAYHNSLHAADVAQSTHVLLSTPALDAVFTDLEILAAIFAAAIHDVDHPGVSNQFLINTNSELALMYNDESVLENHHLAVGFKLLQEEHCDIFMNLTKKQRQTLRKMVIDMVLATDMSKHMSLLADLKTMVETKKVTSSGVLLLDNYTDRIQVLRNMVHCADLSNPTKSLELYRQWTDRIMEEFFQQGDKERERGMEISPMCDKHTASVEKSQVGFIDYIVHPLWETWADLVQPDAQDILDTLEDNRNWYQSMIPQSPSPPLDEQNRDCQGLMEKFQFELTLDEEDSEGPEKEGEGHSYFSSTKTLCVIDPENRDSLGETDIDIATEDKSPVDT
Glucocorticoid receptor (Homo sapiens), sequence (P04150 whole entry, looked up, the tested form may be a part): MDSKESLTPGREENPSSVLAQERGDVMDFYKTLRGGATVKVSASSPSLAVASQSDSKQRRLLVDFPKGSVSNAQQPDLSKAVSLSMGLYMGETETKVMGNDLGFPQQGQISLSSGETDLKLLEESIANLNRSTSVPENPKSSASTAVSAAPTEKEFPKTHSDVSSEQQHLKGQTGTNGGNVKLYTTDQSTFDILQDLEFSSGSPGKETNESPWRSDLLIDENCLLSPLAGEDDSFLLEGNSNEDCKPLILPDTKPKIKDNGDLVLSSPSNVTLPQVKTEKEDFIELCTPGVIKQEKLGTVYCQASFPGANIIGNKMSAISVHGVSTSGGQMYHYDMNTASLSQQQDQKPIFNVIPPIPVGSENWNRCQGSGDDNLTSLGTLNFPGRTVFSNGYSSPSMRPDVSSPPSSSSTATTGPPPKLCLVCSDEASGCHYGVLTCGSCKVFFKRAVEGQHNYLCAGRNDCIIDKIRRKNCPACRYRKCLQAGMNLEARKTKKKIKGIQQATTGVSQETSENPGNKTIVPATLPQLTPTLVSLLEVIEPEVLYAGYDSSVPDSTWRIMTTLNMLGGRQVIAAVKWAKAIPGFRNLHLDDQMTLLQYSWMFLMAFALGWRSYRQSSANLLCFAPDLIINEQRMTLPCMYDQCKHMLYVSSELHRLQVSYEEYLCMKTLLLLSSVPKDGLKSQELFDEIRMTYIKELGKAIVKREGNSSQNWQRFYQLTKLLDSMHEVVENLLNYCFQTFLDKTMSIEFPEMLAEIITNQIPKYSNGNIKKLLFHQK
Ubiquitin carboxyl-terminal hydrolase 1 (Homo sapiens), sequence (O94782 whole entry, looked up): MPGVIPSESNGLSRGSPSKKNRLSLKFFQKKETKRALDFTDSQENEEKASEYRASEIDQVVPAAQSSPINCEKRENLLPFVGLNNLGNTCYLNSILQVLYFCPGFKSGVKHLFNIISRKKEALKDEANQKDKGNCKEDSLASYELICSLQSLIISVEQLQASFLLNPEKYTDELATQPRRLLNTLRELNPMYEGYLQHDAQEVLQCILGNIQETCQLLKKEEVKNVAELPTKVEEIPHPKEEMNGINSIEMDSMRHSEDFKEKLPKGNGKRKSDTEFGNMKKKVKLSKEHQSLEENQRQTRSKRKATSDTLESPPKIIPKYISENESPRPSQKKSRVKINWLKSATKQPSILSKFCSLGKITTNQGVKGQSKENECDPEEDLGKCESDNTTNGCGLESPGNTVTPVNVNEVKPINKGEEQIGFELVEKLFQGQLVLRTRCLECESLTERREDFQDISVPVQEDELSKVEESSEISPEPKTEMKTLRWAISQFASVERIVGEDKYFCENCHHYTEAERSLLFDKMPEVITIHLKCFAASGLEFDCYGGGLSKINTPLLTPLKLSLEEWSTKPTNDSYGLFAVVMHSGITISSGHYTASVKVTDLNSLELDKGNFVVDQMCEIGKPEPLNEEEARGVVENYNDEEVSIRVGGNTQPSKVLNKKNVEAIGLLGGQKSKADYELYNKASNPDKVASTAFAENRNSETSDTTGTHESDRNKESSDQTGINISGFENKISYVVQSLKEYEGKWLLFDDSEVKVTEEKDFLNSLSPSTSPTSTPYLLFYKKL
ATP-dependent 6-phosphofructokinase (Trypanosoma brucei brucei), sequence (O15648 whole entry, looked up): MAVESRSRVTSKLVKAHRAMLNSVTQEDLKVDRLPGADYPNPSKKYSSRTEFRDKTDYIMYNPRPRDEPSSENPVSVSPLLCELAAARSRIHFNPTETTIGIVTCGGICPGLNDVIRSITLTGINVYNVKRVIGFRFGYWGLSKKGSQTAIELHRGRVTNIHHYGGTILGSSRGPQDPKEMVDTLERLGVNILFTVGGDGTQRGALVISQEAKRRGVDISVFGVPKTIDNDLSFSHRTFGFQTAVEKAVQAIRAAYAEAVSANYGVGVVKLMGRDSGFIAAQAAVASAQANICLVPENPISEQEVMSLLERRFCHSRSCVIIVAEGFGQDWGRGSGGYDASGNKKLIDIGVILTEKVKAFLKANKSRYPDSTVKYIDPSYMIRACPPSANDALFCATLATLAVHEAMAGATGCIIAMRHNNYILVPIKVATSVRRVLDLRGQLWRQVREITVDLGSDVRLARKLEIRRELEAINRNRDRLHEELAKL

Turning to `CS(=O)(=O)Nc1cccc(-c2nc(Nc3ccc(F)cc3)c3ccccc3n2)c1`, in assay [1], the Potency was > 46 µM (inactive). Besides, the Potency entry in [2] is “inactive”. In addition, the molecule was classed as inactive in assay [3]. Further, the activity change, negative = inhibition in assay [4] (at 57.5 µM (top of the series)) was 3.03% (inactive). Besides, the figures for the max response in assay [4] (setting [9]) and in assay [4] (setting [10]) were -21% and -26.1%, respectively.

Turning to `O=c1cc(-c2ccc(O)cc2)oc2c([C@H]3O[C@@H](CO)[C@@H](O)[C@@H](O)[C@@H]3O)c(O)cc(O)c12`, the Potency in assay [1] was > 20.6 µM (inactive). For the same molecule, the Potency result in assay [2] and in [5] was “inactive” throughout. In assay [4] (at 25.7 µM (top of the series)), the activity change, negative = inhibition is -1.45% (inactive). Further, the max response was -1.3% in [4] (setting [9]) and 1.02% in [4] (setting [10]).

Take `CC1=C(C(=O)O)N2C(=O)[C@@H](NC(=O)[C@@H](N)c3ccc(O)cc3)[C@@H]2SC1`: the Potency in [1] is > 20.6 µM (inactive). The Potency result (in [2]; in assay [5]; in assay [7]; with AS120; in the assay on C2A; with CP191) was “inactive” each time. Besides, the Potency entry with CP217, with CP305, with CP329, with ECU, in the assay on FAB9 and in the assay with N140 was “inactive” each time. Also, the Potency result in the assay on PC15, in the assay with PC49 and in the assay on TAB165 was “inactive” throughout. In addition, the outcome in assay [3] and in assay [6] was inactive. Moreover, the activity change, negative = inhibition in assay [4] (at 25.7 µM (top of the series)) is 1.21% (inactive). Also, the max response in assay [4] (setting [9]) was -1.1%; in [4] (setting [10]), -2.01%. Further, the activity, negative = inhibition in [8] (setting [11]) is 9.01% (inactive); in assay [8] (setting [12]), 1.57% (inactive).

On to `CC(C)(C)NC(=O)[C@@H]1C[C@H]2CCCC[C@@H]2CN1C[C@H](O)[C@H](Cc1ccccc1)NC(=O)[C@@H](CC(N)=O)NC(=O)c1ccc2ccccc2n1`, for which the Potency in [1] was > 20.6 µM (inactive). Moreover, in assay [2], the Potency entry was “inactive”. Moreover, in assay [3], the result was inactive. The activity change, negative = inhibition in assay [4] (at 25.7 µM (top of the series)) was -0.923% (inactive). Besides, the max response in assay [4] (setting [9]) is 1.41%; in [4] (setting [10]) it was -0.968%.

For the molecule `COC(=O)C1=C(C)NC(C)=C(C(=O)OCCN(C)Cc2ccccc2)[C@H]1c1cccc([N+](=O)[O-])c1`, the Potency in assay [1] is > 20.6 µM (inactive). Moreover, in assay [2], the Potency result is “inactive”. For the same molecule, the call in assay [3] was inactive. In assay [4] (at 25.7 µM (top of the series)), the activity change, negative = inhibition is 0.376% (inactive). Further, the max response in [4] (setting [9]) was -15.5%; in assay [4] (setting [10]), -13.6%.

Consider `CN1CCO[C@H](c2ccccc2)c2ccccc2C1`, for which the Potency entry (in [2]; in assay [5]; in [7]; in the assay with C2A; in the assay on CP191; in the assay on CP217) was “inactive” each time. Also, the Potency entry in the assay with CP305, in the assay on CP329, with ECU, in the assay on FAB9, in the assay on PC15 and in the assay on PC49 was “inactive” throughout. Moreover, the activity change, negative = inhibition in assay [4] (at 25.7 µM (top of the series)) was -1.73% (inactive). The figures for the max response in assay [4] (setting [9]) and in [4] (setting [10]) were -10.4% and -11.4%, respectively. The activity, negative = inhibition was -5.98% (inactive) in assay [8] (setting [11]) and 0.83% (inactive) in assay [8] (setting [12]).

For `COc1cc2nc(N3CCN(C(=O)[C@@H]4COc5ccccc5O4)CC3)nc(N)c2cc1OC`, the Potency entry (in assay [2]; in assay [7]; with C2A; in the assay on CP217; in the assay with CP305; with FAB9) was “inactive” in each case. For the same molecule, the Potency entry in the assay with PC15 and with PC49 was “inactive” in each case. For the same molecule, the result in assay [3] was inactive. The activity change, negative = inhibition in [4] (at 25.7 µM (top of the series)) was -1.08% (inactive). The figures for the max response in assay [4] (setting [9]) and in [4] (setting [10]) were -1.2% and -1.61%, respectively. In addition, the activity, negative = inhibition in [8] (at 28.7 µM (top of the series), parasite line B) was -13.1% (inactive). The Potency in the assay with CP191 is 7.94 µM (active).

In the case of `C/C(=C\CNc1ncnc2nc[nH]c12)CO`, the Potency in assay [1] is > 46 µM (inactive). Besides, the Potency result in assay [2] is “inactive”. For the same molecule, the call in assay [3] was inactive. For the same molecule, the activity change, negative = inhibition in [4] (at 57.5 µM (top of the series)) is -1.3% (inactive). Also, the max response was determined as 4.12% in assay [4] (setting [9]) and 3.25% in assay [4] (setting [10]).

For the origin of these results see PubChem BioAssay (NCATS).
